A selection: hits, their analogues and other compounds. The true share with any hit is near 6.8%.
MK inhibit = blocks S. pneumoniae mevalonate kinase. purified MK, PK/LDH-coupled NADH absorbance 340 nm. inhibition, % at 10 µM. 65,000 tested, 0.48% active. AID 555;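 active = ranked among the strongest by inhibition in the single 10 µM screen, a fixed top-ranked set picked for dose follow-up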
DPM-DC inhibit = blocks S. pneumoniae diphosphomevalonate decarboxylase; purified DPM-DC, PK/LDH coupled NADH fluorescence; calls only at 10 µM; 65,000 tested, 0.49% active; AID 556;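 active = the 320 compounds with the highest percent inhibition in the single-dose primary screen, excluding strongly autofluorescent ones, cut at about 32% in these data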;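 note: kinetic rate of NADH fluorescence loss reporting ADP formed by the decarboxylase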
A340 absorber = absorbance at 340 nm | 65,000 tested, under 10 active | AID 708 | compound absorbance at 340 nm, fold over control | fold change at 10 µM;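 active = at 10 µM dose, initial 340 nm absorbance at least 2 fold that of control wells; inactive = change under 2 fold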;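 note: initial absorbance extrapolated from kinetic A340 decline of NADH oxidation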
NADH coupling = blocks coupling enzymes of NAD/NADH assays; coupled PK/LDH NADH assays, four targets; AID 774; IC50, µM (series often up to 10 µM); 65,000 tested, 0.02% active;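 active = single-dose screening hits from any of four coupled enzyme assays that gave an IC50 when retested across doses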;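 note: the DPM-DC format reads NADH fluorescence rather than 340 nm absorbance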
PMK inhibit = blocks S. pneumoniae phosphomevalonate kinase. 65,000 tested, 0.49% active. inhibition, % at 10 µM. purified PMK, PK/LDH-coupled NADH absorbance 340 nm. AID 539;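 active = top-ranked compounds by inhibition in the single 10 µM screen, taking a fixed number of the strongest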
Fluor 339 460 = intrinsic fluorescence of library compounds, ex339/em460 – biochemical, MLSMR library, data from DPM-DC assay, artefact control, profiling panel; compound autofluorescence, ex339/em460 nm, NADH buffer; hits give high values; 1 = no-compound wells, NADH background; fluorescence fold increase at 10 µM; 65,000 tested, 5.5% active; AID 709;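 active = at 10 µM, mean starting fluorescence two-fold or more over control wells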;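 note: signal is the first read of a kinetic run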
Numbers stand for hits; n = inactive; x = not tested or not shown; + = active, no number.

SMILES | MK inhibit | DPM-DC inhibit | A340 absorber | NADH coupling | PMK inhibit | Fluor 339 460
CCc1nc2ccccc2n(CCOCCn2c(=O)c(CC)nc3ccccc32)c1=O | n | n | n | n | n | n
CN1CCC(OC(=O)COc2ccc(C(C)(C)C)cc2)CC1 | n | n | n | n | n | n
COC(=O)c1sccc1NC(=O)c1ccoc1C | n | n | n | n | n | n
N#Cc1nc(-c2ccccc2F)oc1NC1CCCCC1 | n | x | n | n | n | 2.11
N#Cc1nc(-c2cccs2)oc1NCc1ccccc1Cl | n | x | n | n | n | 2.4
CCC(C)OC(=O)c1[nH]c2c(c1C)C(=O)CC(c1ccc(N(C)C)cc1)C2 (configuration not stated) | n | n | n | n | n | n
CCOC(=O)C1Cc2cc3c(cc2C1=O)CC(C(=O)OCC)C3=O (configuration not stated) | n | x | n | n | n | 3.7
CCOC(=O)COc1ccc(-c2nnc(-c3ccccc3)o2)cc1 | n | n | n | n | n | n
COc1ccc(OC)c(-n2c(N)c(C(=O)NCC3CCCO3)c3nc4ccccc4nc32)c1 (configuration not stated) | n | x | n | n | n | 2.1
COc1ccc(C2C=C(c3ccc(Br)cc3)Nc3nc(N4C(=O)CCC4=O)nn32)cc1 (configuration not stated) | n | x | n | n | n | 3.9
COC(=O)CC(=O)CSc1nc2c(cc1C#N)CCCCC2 | n | x | n | n | n | 3.87
CCOC(=O)N1CCC(NC(=O)c2cc(C(=O)NC3CCCC3)ccc2CO)CC1 | n | n | n | n | n | n
CC(NC(=O)c1cc(-c2ccc(Br)cc2)on1)c1ccccc1 (configuration not stated) | n | n | n | n | n | n
COC(=O)Cc1c(C)c2ccc(OCC(=O)N3CCOCC3)cc2oc1=O | n | x | n | n | n | 2.91
CCOC(=O)C1CCN(S(=O)(=O)c2ccc3c4c(cccc24)C(=O)N3)CC1 | n | x | n | n | n | 2.12
CN(C)c1ccc(NC(=O)c2cccc(N3C(=O)C4C5C=CC(C5)C4C3=O)c2)cc1 (configuration not stated) | n | n | n | n | n | n
CC1CN(c2ccc(Oc3ccccc3)cc2)c2nc3c(c(=O)[nH]c(=O)n3C)n2C1 (configuration not stated) | n | n | n | n | n | n
CC(=NCc1ccco1)c1c(C)[nH]n(-c2nc3ccccc3s2)c1=O | n | + | n | n | n | n
Cc1nnc(NC(=O)C(C)Oc2ccc3c(C)cc(=O)oc3c2)s1 (configuration not stated) | n | n | n | n | n | n
CCn1c(SCC(=O)c2cc(OC)ccc2OC)nnc1C1CC1 | n | n | n | n | n | n
O=C(CCS(=O)(=O)c1ccccc1)Nc1nc2c(s1)COc1ccccc1-2 | n | n | n | n | n | n
OCCSc1nc(-c2cccnc2)nc2ccccc12 | n | n | n | n | n | n
CCOC(=O)N1CCC(NC(=O)c2ccc(CS(=O)(=O)c3ccc(OC)cc3)o2)CC1 | n | n | n | n | n | n
CCCc1cc(=O)oc2cc(OCC(=O)N(C)C)c(Cl)cc12 | n | n | n | n | n | n
CCOc1ccc2[nH]c(=O)c(CN(Cc3cccnc3)C(=O)Nc3ccccc3OC)cc2c1 | n | n | n | n | n | 2
SMILES | MK inhibit | DPM-DC inhibit | A340 absorber | NADH coupling | PMK inhibit | Fluor 339 460
COc1ccccc1CNC(=O)CN(C)CC(=O)Nc1cccc(F)c1 | n | n | n | n | n | n
CCCN1C(=O)c2ccc(C(=O)NC3CCCCC3)cc2C1=O | n | n | n | n | n | n
CCn1c(C(=O)Nc2ccsc2C(=O)OC)cc2sc(Cl)cc21 | n | x | n | n | n | 2.15
O=C(NC1CCCCC1)C1CC(=O)N(c2ccc(Cl)cc2)C1 (configuration not stated) | n | n | n | n | 28 | n
O=C(c1ccco1)N1CCN=C1SCc1ccccc1Cl | n | n | n | n | n | n
Cc1cc(C)c2c(n1)nn1c(NCCCN3CCOCC3)cc(C)nc21 | n | x | n | n | n | 3
CN1CCN(Cc2c(O)ccc3c(=O)c(Oc4ccccc4Cl)c(C(F)(F)F)oc23)CC1 | n | n | n | n | n | n
Cc1nc2c(o1)CCc1ccccc1C2N1CCN(C)CC1 (configuration not stated) | n | n | n | n | n | n
O=c1[nH]c(=O)n(Cc2ccco2)c2c1C(C(F)(F)F)(C(F)(F)F)N=C(C1CCCCC1)N2 | n | n | n | n | n | 2.1
C=CCn1c(SCC(=O)Nc2ccc(N(C)C)cc2)nnc1-c1cccc(C)c1 | n | n | n | n | n | n
CCOC(=O)c1[nH]c2ccc(C)cc2c1N=CN(CC)CC | n | n | n | n | n | n
COc1ccc(CNC(=O)COc2ccc(S(=O)(=O)NC(C)C)cc2)cc1 | n | n | n | n | n | n
